The source of these data is PubChem BioAssay (NCI).

Test in all cases: NCI-60 one-dose screen, 48 h (100 = growth as untreated, 0 = no growth, -100 = all killed)
One assay concerns SK-MEL-2 melanoma. The settings on record: 10 µM unless noted.
For another assay, the system named is EKVX NSCLC. To be noted: 10 µM unless noted.
The next assay relates to SN12C renal. The settings on record: 10 µM unless noted.
In another assay the test system is UO-31 renal. To be noted: 10 µM unless noted.
A further assay concerns TK-10 renal. To be noted: 10 µM unless noted.
Another assay deals with ACHN renal. The settings on record: 10 µM unless noted.
For another assay, the system named is CAKI-1 renal. To be noted: 10 µM.
A further assay deals with A498 renal. To be noted: 10 µM unless noted.
A further assay concerns MOLT-4 leukemia. To be noted: 10 µM unless noted.
In the next assay the test system is SR leukemia. To be noted: 10 µM unless noted.
For a further assay, the system named is RPMI-8226 leukemia. To be noted: 10 µM unless noted.
Another assay concerns OVCAR-8 ovarian. To be noted: 10 µM unless noted.
Another assay relates to OVCAR-5 ovarian. To be noted: 10 µM unless noted.
Another assay relates to OVCAR-4 ovarian. The settings on record: 10 µM unless noted.
The next assay has as its system SK-OV-3 ovarian. To be noted: 10 µM unless noted.
A further assay concerns IGROV1 ovarian. To be noted: 10 µM unless noted.
A further assay has as its system OVCAR-3 ovarian. To be noted: 10 µM unless noted.
Another assay relates to HS 578T breast. To be noted: 10 µM unless noted.
A further assay deals with NCI/ADR-RES ovarian. To be noted: 10 µM unless noted.
A further assay concerns CCRF-CEM leukemia. The settings on record: 10 µM unless noted.

Compounds without any hit were thinned out: in the full panel of roughly 83,000, 20% have a hit.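 How to read the values: 0–100, growth inhibition (40 = 60% inhibited); 0, no net growth; -100 to 0, cell death (-40 = 40% of starting cells died; -100 = all dead).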 Values without a mark were called inactive. Calls of active or inactive are those of the source. How the source made its calls: active means growth percent below 10; inactive means the rest.

Consider `O=C(CSc1nnc(-c2cccs2)n1-c1ccccc1)Nc1ccc(F)cc1`, for which the growth in the assay with SK-MEL-2 melanoma is 110%; in the assay with EKVX NSCLC it was 90.9%; with SN12C renal, 95.5%; in the assay on UO-31 renal it was 59.1%; in the assay on TK-10 renal, 108%; with ACHN renal, 90.9%. Moreover, the growth was 87.3% in the assay on CAKI-1 renal; 84.7% with A498 renal; 85.6% in the assay on MOLT-4 leukemia; 71.6% in the assay on SR leukemia; 105% with RPMI-8226 leukemia; 93.5% with OVCAR-8 ovarian. Moreover, the growth is 97.3% in the assay with OVCAR-5 ovarian; 96.4% in the assay on OVCAR-4 ovarian; 82.5% in the assay with SK-OV-3 ovarian; 95.4% in the assay on IGROV1 ovarian; 111% in the assay with OVCAR-3 ovarian; 91.8% with HS 578T breast. In the assay with NCI/ADR-RES ovarian, the growth is 90.7%.

As to `O=C(Nc1cc(Cl)cc(Cl)c1)Nc1nc2ccc([N+](=O)[O-])cc2s1`, the growth was -22.2% (active) with SK-MEL-2 melanoma; 6.9% (active) in the assay on EKVX NSCLC; 2.15% (active) with SN12C renal; 6.95% (active) in the assay with UO-31 renal; -1.5% (active) in the assay with TK-10 renal; 3.76% (active) in the assay with ACHN renal. Besides, the growth was 6.87% (active) in the assay on CAKI-1 renal; 10.3% with CCRF-CEM leukemia; 2.31% (active) in the assay on MOLT-4 leukemia; -0.61% (active) with SR leukemia; -23.8% (active) in the assay with RPMI-8226 leukemia; 8.77% (active) with OVCAR-8 ovarian. Besides, the growth in the assay on OVCAR-5 ovarian is 24%; in the assay on OVCAR-4 ovarian it was 10%; in the assay on SK-OV-3 ovarian, -2.86% (active); in the assay on IGROV1 ovarian it was 21.1%; with OVCAR-3 ovarian, 13.8%; with HS 578T breast it was -6.91% (active). The growth with NCI/ADR-RES ovarian was 2.26% (active).

For `CCNC(=O)Oc1ccc(/C(=C(/C)c2ccccc2)c2ccc(OCCN3CCCC3)cc2)cc1`, the growth is 93.3% in the assay with SK-MEL-2 melanoma; 77.3% with EKVX NSCLC; 78.2% in the assay with SN12C renal; 61% with UO-31 renal; 102% with TK-10 renal; 86% in the assay with ACHN renal. Further, the growth was 79.9% with CAKI-1 renal; 64% in the assay on CCRF-CEM leukemia; 51.7% in the assay with MOLT-4 leukemia; 32.3% in the assay with SR leukemia; 33% in the assay on RPMI-8226 leukemia; 89.5% with OVCAR-8 ovarian. Further, the growth in the assay with OVCAR-5 ovarian is 82.3%; in the assay on OVCAR-4 ovarian it was 81.7%; in the assay with SK-OV-3 ovarian, 95.8%; in the assay on IGROV1 ovarian, 80.5%; in the assay on OVCAR-3 ovarian it was 76.6%; in the assay on HS 578T breast it was 78.4%. Moreover, the growth in the assay on NCI/ADR-RES ovarian is 76.3%.

As for `IP(CCCCCCCCCCSc1n(Cc2ccc3ccccc3c2)c(-c2ccccc2)c(-c2ccccc2)[n+]1Cc1ccc2ccccc2c1)(c1ccccc1)(c1ccccc1)c1ccccc1`, the growth was -59.5% (active) with SK-MEL-2 melanoma; -68.2% (active) with EKVX NSCLC; -72.2% (active) in the assay on SN12C renal; -4.18% (active) in the assay with UO-31 renal; -68.3% (active) with TK-10 renal; -28% (active) with ACHN renal. The growth with CAKI-1 renal is -91.4% (active); in the assay with CCRF-CEM leukemia, -33.7% (active); with MOLT-4 leukemia, -53.6% (active); in the assay with SR leukemia it was -39.8% (active); in the assay with RPMI-8226 leukemia, -38% (active); in the assay with OVCAR-8 ovarian it was -50.3% (active). Further, the growth in the assay on OVCAR-5 ovarian is -76.1% (active); with OVCAR-4 ovarian it was -68.6% (active); with SK-OV-3 ovarian, -63% (active); in the assay on IGROV1 ovarian, -66.5% (active); with OVCAR-3 ovarian, -86.4% (active); in the assay with HS 578T breast it was -30.4% (active). Also, the growth with NCI/ADR-RES ovarian was 29.6%.

`CC[C@]12C=CCN3CC[C@]4(C(=C(C(=O)OC)C1)Nc1cc5c(cc14)[C@@H]1[C@H](O5)[C@@H](O)[C@@]4(CC)CC(C(=O)OC)=C5Nc6cc(OC)ccc6[C@@]56CCN1[C@@H]46)[C@@H]32`: the growth is 32.1% in the assay on SK-MEL-2 melanoma; 19.1% in the assay on EKVX NSCLC; 16.4% in the assay on SN12C renal; 11.9% with UO-31 renal; 14.1% in the assay with TK-10 renal; -42.5% (active) with ACHN renal. The growth in the assay on CAKI-1 renal was 2.12% (active); in the assay with A498 renal it was -65.9% (active); in the assay with CCRF-CEM leukemia, 5.92% (active); in the assay on SR leukemia, 5.56% (active); in the assay with RPMI-8226 leukemia it was -23.3% (active); with OVCAR-8 ovarian, 19.5%. For the same molecule, the growth in the assay on OVCAR-5 ovarian is 25.4%; in the assay on OVCAR-4 ovarian, 31.2%; in the assay with SK-OV-3 ovarian it was 25%; with IGROV1 ovarian, 6.73% (active); with HS 578T breast it was 11.6%; with NCI/ADR-RES ovarian it was 12.4%.

`O=C(Cn1cc(CN2C(=O)c3ccc([N+](=O)[O-])cc3C2=O)nn1)Nc1ccc(F)cc1Cl`: the growth in the assay with SK-MEL-2 melanoma was 101%; in the assay with EKVX NSCLC, 97.7%; in the assay on SN12C renal it was 101%; in the assay with UO-31 renal, 81.3%; in the assay with TK-10 renal, 91.2%; in the assay with ACHN renal, 96.9%. Besides, the growth in the assay on CAKI-1 renal was 89.9%; in the assay on A498 renal it was 85.8%; in the assay on CCRF-CEM leukemia, 95.6%; in the assay with MOLT-4 leukemia it was 108%; with RPMI-8226 leukemia it was 100%; in the assay with OVCAR-8 ovarian, 96.8%. Besides, the growth in the assay with OVCAR-5 ovarian was 102%; in the assay with OVCAR-4 ovarian it was 106%; in the assay with SK-OV-3 ovarian it was 89.7%; in the assay with HS 578T breast, 111%; with NCI/ADR-RES ovarian it was 98.3%.

With `COc1cccc(/C=C/C(=O)c2ccc(NC(=O)COc3cccc4cccnc34)cc2)c1`, the growth in the assay with SK-MEL-2 melanoma was 100%; in the assay with EKVX NSCLC it was 93.2%; in the assay with SN12C renal, 95.4%; with UO-31 renal, 82.8%; in the assay on TK-10 renal it was 109%; in the assay with ACHN renal it was 101%. Also, the growth in the assay on CAKI-1 renal is 92.1%; in the assay on CCRF-CEM leukemia it was 95.3%; with MOLT-4 leukemia it was 88.9%; in the assay on SR leukemia it was 74.6%; in the assay with RPMI-8226 leukemia, 73.4%; in the assay on OVCAR-8 ovarian, 98.1%. Besides, the growth with OVCAR-5 ovarian is 103%; in the assay with OVCAR-4 ovarian it was 101%; with SK-OV-3 ovarian, 104%; in the assay with IGROV1 ovarian, 100%; in the assay with OVCAR-3 ovarian, 102%; in the assay with HS 578T breast it was 100%. Also, the growth with NCI/ADR-RES ovarian is 90.8%.

As for `CCOP(=O)(OCC)OC[C@]12CCC(C)(C)C[C@H]1C1=CC[C@@H]3[C@@]4(C)C/C(=C\c5cccnc5)[C@H](OP(=O)(OCC)OCC)C(C)(C)[C@@H]4CC[C@@]3(C)[C@]1(C)CC2`, the growth in the assay with SK-MEL-2 melanoma is 45.1%; in the assay with EKVX NSCLC, 29.9%; in the assay with SN12C renal, 29.3%; in the assay on UO-31 renal it was 29.9%; in the assay with TK-10 renal, 37.3%; with ACHN renal, 27.8%. Besides, the growth is 31% with CAKI-1 renal; 25.3% with CCRF-CEM leukemia; 9.52% (active) in the assay on MOLT-4 leukemia; 3.36% (active) in the assay with SR leukemia; -10.3% (active) in the assay with RPMI-8226 leukemia; 28.9% in the assay on OVCAR-8 ovarian. The growth was 50.1% with OVCAR-5 ovarian; 27.6% in the assay on OVCAR-4 ovarian; 34.8% in the assay with SK-OV-3 ovarian; 42.6% with IGROV1 ovarian; 28.5% in the assay with OVCAR-3 ovarian; 61.1% in the assay with HS 578T breast. In addition, the growth in the assay with NCI/ADR-RES ovarian is 52.3%.
